PubChem BioAssay AID489012 (National Center for Advancing Translational Sciences (NCATS), 2010)
Inconclusive results are not listed. A number with no mark means an inactive call. Activity calls are given as the source filed them. Calls follow the shape of the dose curve; as a rule, active = well fitted activation curve with a large enough effect; inconclusive = small, poorly fitted or top-dose-only effect; inactive = no such curve, though single readings can be large or run the other way.

Target: Relaxin receptor 1 (Homo sapiens) (UniProt Q9HBX9)
Sequence (Q9HBX9 whole entry, looked up): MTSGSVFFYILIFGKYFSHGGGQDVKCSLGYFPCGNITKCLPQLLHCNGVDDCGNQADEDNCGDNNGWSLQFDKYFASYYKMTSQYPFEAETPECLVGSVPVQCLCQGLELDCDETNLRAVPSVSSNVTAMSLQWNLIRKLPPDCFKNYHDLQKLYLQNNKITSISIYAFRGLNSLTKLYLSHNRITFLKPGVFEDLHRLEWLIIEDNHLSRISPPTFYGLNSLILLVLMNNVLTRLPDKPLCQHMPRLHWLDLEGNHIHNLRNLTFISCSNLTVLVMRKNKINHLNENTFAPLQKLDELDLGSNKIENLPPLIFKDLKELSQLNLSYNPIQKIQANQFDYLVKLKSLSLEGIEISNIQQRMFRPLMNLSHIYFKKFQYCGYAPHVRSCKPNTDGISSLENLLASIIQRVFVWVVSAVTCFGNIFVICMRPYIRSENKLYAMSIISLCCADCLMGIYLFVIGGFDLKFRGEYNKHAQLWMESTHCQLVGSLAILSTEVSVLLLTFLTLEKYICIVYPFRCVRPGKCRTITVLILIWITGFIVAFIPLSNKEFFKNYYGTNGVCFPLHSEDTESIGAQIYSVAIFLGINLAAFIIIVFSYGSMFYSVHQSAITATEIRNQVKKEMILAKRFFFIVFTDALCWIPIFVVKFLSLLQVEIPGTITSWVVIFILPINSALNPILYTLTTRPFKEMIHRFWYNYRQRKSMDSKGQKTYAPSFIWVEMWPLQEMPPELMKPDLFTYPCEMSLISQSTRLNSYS
Experiment: qHTS Assay for Agonists of the Relaxin Receptor RXFP1: RXFP1 Hit Validation; also: nearly all actives have a fitted effect of over 65% in size;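 as to activation: cAMP rise lowers the TR-FRET signal in lysed cells with PDE4 inhibitor present; 0% = buffer-only basal and 100% = 29 nM porcine relaxin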
Conditions: HEK293T-RXFP1 cAMP TR-FRET, 30 min; series mostly up to 45 µM; activation: at the top concentration
Text: NIH Chemical Genomics Center [NCGC] NIH Molecular Libraries Probe Production Centers Network [MLPCN] MLPCN Grant: R03 MH085705-01A1 Assay Submitter (PI): Alexander Agoulnik NCGC Assay Overview: The relaxin hormone is involved in the variety of biological functions in normal tissues and diseases. The role of relaxin is well-established in female reproduction and parturition, mammary gland and endometrial development, maintenance of myometrial quiescence during pregnancy. Relaxin signaling through its G protein-coupled receptor (GPCR) RXFP1 results in ECM remodeling through regulation of collagen deposition, cell invasiveness, proliferation and overall tissue homeostasis. […] Recombinant human relaxin (rhRlx) is currently being tested in clinical trials as a protective agent in congestive heart failure, in treating severe preeclampsia, and as an anti-fibrotic agent in systemic sclerosis. Upon relaxin binding RXFP1 activation leads to the activation of adenylate cyclase (AC) via Gs. cAMP will activate PKA, which phosphorylates many signaling proteins. Thus, detection of cAMP increase is an easy and reliable indication of relaxin receptor activation. To screen for agonists of the relaxin receptor, a HEK293T cell line stably transfected with RXFP1 was used. RXFP1 activation was assayed by changes in cAMP levels as detected with a time-resolved fluorescence energy transfer (TR-FRET) cAMP detection kit.
NCGC Assay Protocol Summary: This is a cell-based assay for cAMP second messenger response to screen for agonists of the RXFP1 receptor. The assay was conducted in the presence of a PDE4 inhibitor (Ro 20174). The cells were lysed and the cAMP levels were measured with a TR-FRET cAMP kit. Presence of cAMP in the cell lysate disrupts binding between the cryptate-labeled anti-cAMP and d2-labeled cAMP pair, leading to a decrease in the TR-FRET signal. Data were normalized to the controls for basal activity (buffer only) and 100% activity (29 nM porcine relaxin). The EC50 values were determined from concentration-response data modeled with the standard Hill equation 1536-well assay protocol for the HEK293 RXFP1 cAMP assay: (1) Add 3 ul HEK293 RXFP1 cell culture. 2000 cells/well in DMEM/F12, 10% FBS, 1x Pen/Strep (dispensed offline with MultiDrop Combi). (2) Incubate 16-24 hr at 37C, 5% CO2. (3) Add 1 ul 400uM Ro20174 in DPBS, 0.05% BSA, 0.005% Tween 20. (3) Add 23 nl compounds in DMSO solution. Final concentration was 0.5 - 58 uM. (4) Incubate 30 min at 37C, 5% CO2. (5) Add 1 ul cAMP-d2 in lysis buffer (HTRF cAMP HiRange kit, CisBio). (6) Add 1 ul anti-cAMP antibody-cryptate in lysis buffer (HTRF cAMP HiRange kit, CisBio). (7) Incubate 30 min at room temperature. […]
Potency is read from the fitted curve at half-maximal effect.

Structure (SMILES) | activation | Potency
O=C(O)c1sc2cc(Cl)ccc2c1Cl | 26.2% | –
CCC(Oc1cc(Cl)ccc1Cl)C(=O)N1CCC2(CC1)OCCO2 (centres undefined) | 3.75% [at 115 µM] | –
Nc1ncc2[nH]cnc2n1 | – | 13.8 µM (active)
CCNC(=O)[C@H]1O[C@@H](n2cnc3c(N)ncnc32)[C@H](O)[C@@H]1O | – | 0.308 µM (active)
